Reference: PubChem BioAssay (EPA / NIEHS)
Results filed as inconclusive are left out. Active and inactive are the calls of the source. How the source made its calls, unless noted: active means hit-call score of the fitted dose curve at least 0.9, where 1 is the maximum; inactive means score below 0.9.

How the values were obtained:
[1] = CCTE_Harrill_HTTr_Viability_MCF7: CCTE's 6-hour Cell Viability Assessment for the High-Throughput Transcriptomics (HTTr) Platform, in MCF-7 cells cultured in DMEM + 10% fetal bovine serum, Harrill Lab (AID 2284010)
How it was run: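 Propidium iodide exclusion, imaged by high-content analysis, gauged viability after a six-hour exposure across eight concentrations. Cells were MCF-7 grown in DMEM with 10% fetal bovine serum; fits run in both directions against DMSO.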

[2] = CCTE_Harrill_HTTr_Apoptosis_MCF7: CCTE's 6-hour Apoptosis Assessment for the High-Throughput Transcriptomics (HTTr) Platform, in MCF-7 cells cultured in DMEM + 10% fetal bovine serum, Harrill Lab (AID 2284011)
How it was run: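 Cells are dosed with test chemicals at eight concentrations and imaged 6 hours later for caspase-3/7 activity using a green fluorogenic detection reagent. Activity is fitted in both directions against DMSO controls.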

[3] = CCTE_Harrill_HTTr_CellCount_MCF7: CCTE's Cell Proliferation Assessment for the High-Throughput Transcriptomics (HTTr) Platform, Harrill Lab (AID 2284012; active means hit-call score of the fitted dose curve at least 0.9, where 1 is the maximum;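 further: cells exposed to compound for six hours; intended direction is loss of nuclei count meaning fewer cells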)
How it was run: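 Cell count from high-content imaging of Hoechst-labeled nuclei serves as viability/growth readout. Chemicals were applied to MCF-7 cells in eight concentrations for six hours, with fitting in both directions relative to DMSO.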

[4] = CCTE_Shafer_MEA_acute_burst_number: CCTE's Neural Acute Assay for Single-Electrode Bursts, Shafer Lab (AID 2284013)
How it was run: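 Percent change in single-electrode burst number per well, from 40-min recordings taken before and after adding compound (0.03-40 uM) to primary rat cortical neurons on MEA plates at DIV 13 or 15, 37 C.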

[5] = CCTE_Shafer_MEA_acute_burst_duration_mean: CCTE's Neural Acute Assay for Mean Burst Duration, Shafer Lab (AID 2284014);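 further: hits are decreases in mean burst duration relative to DMSO controls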
How it was run: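 Rat cortical cultures, DIV 13/15; 40 min baseline, then 40 min with compound (0.03-40 uM), 37 C. Spikes: 300-5000 Hz band-pass, 8x rms threshold. Read-out: % change in mean single-electrode burst duration, DMSO-referenced, loss direction.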

[6] = CCTE_Shafer_MEA_acute_interburst_interval_mean: CCTE's Neural Acute Assay for Mean Interburst Interval, Shafer Lab (AID 2284016);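 further: percent change of mean interburst interval versus each well's own pre-dose baseline; curves fitted for decrease in interburst interval relative to DMSO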
How it was run: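 MEA recording of spontaneous network bursting in primary rat cortical cultures; mean interburst interval was compared before and after a 40-min compound exposure (0.03-40 uM) and expressed as percent change, relative to DMSO.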

[7] = CCTE_Shafer_MEA_acute_burst_percentage_mean: CCTE's Neural Acute Assay for Percentage of Spikes in a Burst, Shafer Lab (AID 2284017)
How it was run: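 Compounds were tested at 0.03-40 uM on primary rat cortical neuron networks grown over microelectrodes, with at least three wells per compound. Spontaneous firing was recorded for 40 min before and 40 min after dosing, and the change in burst percentage was computed per well.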

[8] = CCTE_Shafer_MEA_acute_burst_percentage_std: CCTE's Neural Acute Assay for Standard Deviation of Burst Percentage, Shafer Lab (AID 2284018);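 further: fitted in the negative direction so actives lower burst percentage SD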
How it was run: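 Rat primary cortical neurons on 48-well MEAs, DIV 13 or 15, 37 C. 40-min baseline then 40-min recording with compound (0.03-40 uM); well-level SD of per-electrode burst spike percentage, expressed as percent change from baseline.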

[9] = CCTE_Shafer_MEA_acute_per_network_burst_spike_number_mean: CCTE's Neural Acute Assay for Average Number of Spikes in a Network Burst, Shafer Lab (AID 2284019)
How it was run: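 Rat cortical cultures, DIV 13/15; spike threshold 8x rms noise, 300-5000 Hz band-pass, 12.5 kHz sampling; wells need >/= 10 active electrodes. Compound 0.03-40 uM, 40 min, 37 C; % change vs own baseline, DMSO negative control.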

[10] = CCTE_Shafer_MEA_acute_per_network_burst_electrodes_number_mean: CCTE's Neural Acute Assay for Mean Number of Electrodes in a Network Burst, Shafer Lab (AID 2284021);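 further: curves fitted for decreases only so hits reduce electrodes per burst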
How it was run: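 Cultures of rat cortex neurons were exposed on DIV 13 or 15 to compounds at 0.03-40 uM in at least three wells each. Activity over 40 min before and 40 min after exposure at 37 C gave the percent change in electrodes per network burst.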

[11] = CCTE_Shafer_MEA_acute_network_burst_percentage: CCTE's Neural Acute Assay for Percentage of Network Bursts, Shafer Lab (AID 2284022);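 further: curves fitted for loss so actives lower network burst percentage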
How it was run: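 Cortical neurons from rat were grown over microelectrode arrays and used on day 13 or 15 in vitro. Wells with at least 10 active electrodes received test chemical at 0.03-40 uM. Activity during 40 min of exposure was compared with the preceding 40-min baseline.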

[12] = CCTE_Shafer_MEA_acute_cross_correlation_area: CCTE's Neural Acute Assay for Area of Cross Correlation, Shafer Lab (AID 2284024);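 further: area under pooled inter-electrode spike cross-correlation near zero lag as percent change from own baseline; curves fitted for loss of cross-correlation area so actives lower synchrony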
How it was run: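 Acute exposure of mature rat cortical networks (day 13 or 15 post-plating) to 0.03-40 uM compound. Spontaneous spiking on MEA, 40 min pre- and post-dose at 37 C.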

[13] = CCTE_Shafer_MEA_acute_cross_correlation_HWHM: CCTE's Neural Acute Assay for Cross Correlation at Half Width at Half Maximum, Shafer Lab (AID 2284026);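 further: percent change per well from pre-dose baseline in spike cross-correlogram half width; hits are a decrease in cross-correlogram half width relative to DMSO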
How it was run: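 Primary cortex (rat), MEA, DIV 13/15; compound 0.03-40 uM; 40 min pre + 40 min post at 37 C; spike threshold 8x rms; wells need ≥10 active electrodes; endpoint = % change in cross-correlogram HWHM vs baseline, DMSO negative control.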

[14] = CCTE_Shafer_MEA_acute_synchrony_index: CCTE's Neural Acute Assay for Synchrony, Shafer Lab (AID 2284027);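 further: network synchrony index of spontaneous spiking in primary rat cortical neurons on MEAs; fitted for loss of signal so actives lower synchrony relative to DMSO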
How it was run: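 The synchrony index is taken as percent change per well between a 40 min baseline and a 40 min recording with compound (0.03–40 uM), at 37C. Rat cortical cultures on multiwell MEAs at DIV 13 or 15, spike threshold 8× rms noise.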

Measured: AC50

COC(=O)C1=C(C)NC(C)=C(C(=O)OCC(C)C)C1c1ccccc1[N+](=O)[O-] (configuration not stated)
inactive: [1] | [2] | [3]

CCN(Cc1cccc(S(=O)(=O)O)c1)c1ccc(C(=C2C=CC(=[N+](CC)Cc3cccc(S(=O)(=O)[O-])c3)C=C2)c2ccccc2)cc1
inactive: [1] | [2] | [3]

CCCCOCCOC(=O)COc1nc(Cl)c(Cl)cc1Cl
inactive: [1] | [3]

CCOC(=O)c1ccccc1C(=C1C=C(Br)C(=O)C(Br)=C1)c1cc(Br)c(O)c(Br)c1
active: [13] 11.8 µM
not listed: [3]
inactive: all other assays above

C1CN(SSN2CCOCC2)CCO1
inactive: [1] | [3]

CCCCCCCCCCCCCCCC[n+]1ccccc1
active: [1] 77.1 µM
inactive: [3]

C[C@]12CCC(=O)C=C1CC[C@@H]1[C@@H]2C(=O)C[C@@]2(C)[C@H]1CC[C@]2(O)C(=O)CO
inactive: [1] | [2] | [3]

CC(=O)Nc1nnc(S(N)(=O)=O)s1
inactive: [1] | [2] | [3]

CN(C)c1ccc(N=Nc2ccccc2C(=O)O)cc1
inactive: [1] | [3]

CC1(C)O[C@@H]2C[C@H]3[C@@H]4C[C@H](F)C5=CC(=O)CC[C@]5(C)[C@H]4[C@@H](O)C[C@]3(C)[C@]2(C(=O)CO)O1
inactive: [1] | [2] | [3]

CCCCCCCCCCCCCCCC(=O)OCC
inactive: [1] | [2] | [3]

C1=Cc2ccccc2C1
inactive: [1] | [2] | [3]
